# Laboratory results reported in PubChem BioAssay (NCATS).
# Inconclusive results are not listed. Unmarked numbers belong to inactive results. Calls of active or inactive are those of the source. Calls follow the shape of the dose curve; as a rule, active = well fitted cell-killing curve with a large enough effect; inconclusive = small, poorly fitted or top-dose-only effect; inactive = no such curve, though single readings can be large or run the other way.
# Assay: qHTS of pediatric cancer cell lines to identify multiple opportunities for drug repurposing: Primary screen for SJ-GBM2 cells (AID 1347091)
# Conditions: SJ-GBM2 viability, CellTiter-Glo luminescence, 48 h; series mostly up to 46 µM; activity change, negative = cytotoxic: at the top concentration
# From the text: Drug repurposing or repositioning has been offered as a strategy for drug development in oncology programs. This approach has special potential for childhood cancers and other rare or orphan diseases, where the expected return on new drug development has been a disincentive to pharmaceuticals.
# In this project we exploit the poly-pharmacology of drugs to discover new indications via phenotypic screening of a panel of 19 well-characterized cell lines derived from solid tumors seen in children and adolescents. The goal is to identify approved drugs with previously unrecognized anticancer properties that has the potential to reveal new mechanisms and biological processes involved in carcinogenesis or drug resistance. We employed a titration-based paradigm (quantitative high-throughput screening or qHTS), where all compounds were tested at multiple concentrations for their effect on cell viability. Concentration-response curves (CRCs) were derived directly from the primary screen, and both potency and efficacy values were used to identify compounds with robust bioactivity profiles. We screened the NIH Chemical Genomics Center (NCGC) Pharmaceutical Collection (NPC) and Mechanism Interrogation Plate (MIPE) small molecule collections of approved and investigational compounds against these cell lines; and measured metabolically active cells after 48 hours of compound treatment as a proxy for cell viability.
# Assay Submitter: Nathalia J. Martinez, National Center for Advancing Translational Sciences, National Institutes of Health, Rockville, MD, USA; email: natalia.martinez@nih.gov
# [1] Shen, M et al. Quantitative high-throughput phenotypic screening of pediatric cancer cell lines identifies multiple opportunities for drug repurposing. Oncotarget 2017 Dec 19;9(4):4758-4772. PMID 29435139.
# The cells were obtained from University of North Carolina (UNC), Pediatric Preclinical Testing Program (PPT), and Coriell Institute (CI).
# qHTS cell viability assay:
# Cells were assayed in growth media at a density of 500-1,000 cells/well. Five microliters of cells were dispensed into 1,536-well, white, solid-bottom, TC-treated plates (Greiner Bio One) using a multidrop dispenser and incubated at 37 degrees C, 5% CO2, under a humidified atmosphere for 5 hours. Twenty-three nanoliters of compounds and controls (neutral control DMSO or positive control bortezomib at final concentration of 2.3 µM) were subsequently transferred by Kalypsys pintool. For primary screens, the MIPE collection was tested at 11-point dilutions (final concentrations range from 0.78 nM to 46 µM) and the NPC collection at 8-point dilutions (final concentrations range from 0.59 nM to 46 µM). Compounds tested in follow-up screens were assayed at 11-point dilutions. Cells were incubated for 48 hours, followed by addition of 3 uL of CellTiter-Glo (Promega). After a 15 min incubation at room temperature, samples were analyzed for luminescence intensity using a ViewLux High-throughput CCD imager equipped with clear filters.
# Potency is read from the fitted curve at half-maximal effect.
SMILES,Potency,"activity change, negative = cytotoxic [%]"
CC(C)c1cc(C(=O)N2Cc3ccc(CN4CCN(C)CC4)cc3C2)c(O)cc1O,0.372 µM (active),–
CC(C)C[C@H](NC(=O)CNC(=O)c1cc(Cl)ccc1Cl)B(O)O,0.187 µM (active),–
C1=CCOCc2cc(ccc2OCCN2CCCC2)Nc2nccc(n2)-c2cccc(c2)OCC1,3.72 µM (active),–
Cc1ccc2nc(NC(=O)CSc3nc4c(c(=O)n3-c3ccccc3)SCC4)sc2c1,14.8 µM (active),–
COc1cc(C(=O)N2CCC(N3CCN(C)CC3)CC2)ccc1Nc1ncc2c(n1)N(C)c1ccccc1C(=O)N2C,18.7 µM (active),–
COC(=O)[C@]12CCC(C)(C)C[C@@H]1[C@@H]1C(=O)C=C3[C@@]4(C)C=C(C#N)C(=O)C(C)(C)[C@@H]4CC[C@@]3(C)[C@]1(C)CC2,0.235 µM (active),–
Cc1coc2c1C(=O)C(=O)c1c-2ccc2c1CCCC2(C)C,5.9 µM (active),–
Cc1[nH]nc2ccc(-c3cncc(OC[C@@H](N)Cc4ccccc4)c3)cc12,0.743 µM (active),–
CC[C@H](CO)Nc1nc(NCc2ccccc2)c2ncn(C(C)C)c2n1,16.6 µM (active),–
Nc1nccc(Oc2ccc(NC(=O)c3c[nH]cc(-c4ccc(F)cc4)c3=O)cc2F)c1Cl,0.132 µM (active),–
Nc1nc(-c2nn(Cc3ccccc3F)c3ncccc23)nc(N)c1N1CCOCC1,–,-12.8
CC(C)c1nn(-c2c(Cl)cccc2Cl)c2nc(Cc3ccc(OCCO)cc3)[nH]c(=O)c12,0.0418 µM (active),–
CCN1CCN(Cc2ccc(-c3cc4c(N[C@H](C)c5ccccc5)ncnc4[nH]3)cc2)CC1,0.332 µM (active),–
Nc1ncnc2c1c(-c1cccc(OCc3ccccc3)c1)cn2C1CC(CN2CCCC2)C1 (stereo not given),20.9 µM (active),–
O=C(O)c1ccc2cc(-c3ccc(O)c(C45CC6CC(CC(C6)C4)C5)c3)ccc2c1,0.148 µM (active),–
CCN(CC)CCCCNc1ncc2cc(-c3cc(OC)cc(OC)c3)c(NC(=O)NC(C)(C)C)nc2n1,14.8 µM (active),–
Nc1cc(C(F)(F)F)c(-c2cc(N3CCOCC3)nc(N3CCOCC3)n2)cn1,0.296 µM (active),–
CCCCCCCCCC(=O)N[C@@H](Cc1c[nH]c2ccccc12)C(=O)N[C@H](CC(N)=O)C(=O)N[C@@H](CC(=O)O)C(=O)N[C@@H]1C(=O)NCC(=O)N[C@@H](CCCN)C(=O)N[C@@H](CC(=O)O)C(=O)N[C@H](C)C(=O)N[C@@H](CC(=O)O)C(=O)NCC(=O)N[C@H](CO)C(=O)N[C@@H]([C@@H](C)CC(=O)O)C(=O)N[C@@H](CC(=O)c2ccccc2N)C(=O)O[C@@H]1C,–,117
CN1CCN(Cc2ccc(NC(=O)Nc3ccc(Oc4cc(NC(=O)C5CC5)ncn4)cc3)cc2C(F)(F)F)CC1,0.372 µM (active),–
C[C@@H]1COC(Nc2ccc3ncnc(Nc4ccc(OCc5nccs5)c(Cl)c4)c3c2)=N1,23.5 µM (active),–

SMILES,Potency,"activity change, negative = cytotoxic [%]"
Cc1ccc(NC(=O)C2(c3ccc4c(c3)OC(F)(F)O4)CC2)nc1-c1cccc(C(=O)O)c1,0.0372 µM (active),–
Cc1cn(-c2cc(NC(=O)c3ccc(C)c(Nc4nccc(-c5cccnc5)n4)c3)cc(C(F)(F)F)c2)cn1,18.7 µM (active),–
N#CCNC(=O)c1ccc(-c2ccnc(Nc3ccc(N4CCOCC4)cc3)n2)cc1,13.2 µM (active),–
Cc1cc(C(=O)N2CCN(c3cccc(Cl)c3)CC2)n(-c2ccccc2)n1,0.118 µM (active),–
Cc1cc(Nc2ncnc3ccc(-c4ccc(CNCCS(C)(=O)=O)o4)cc23)ccc1Oc1ccn2ncnc2c1,5.26 µM (active),–
Cc1cc(CN2CCN(c3c(Br)cnc4nc(-c5ccc(N6CCN(C)CC6)cc5)[nH]c34)CC2)no1,5.9 µM (active),–
CC(O)C1C(=O)N2C(C(=O)O)=C(SC3CNC(C(=O)N(C)C)C3)C(C)C12 (stereo not given),–,6.44
CC(=O)Nc1nc(C)c(-c2ccc(Cl)c(S(=O)(=O)NCCO)c2)s1,1.87 µM (active),–
CCn1cc(-c2ccnc3[nH]c(-c4cccc(CN(C)C)c4)cc23)c(-c2ccc(NC(=O)N(C)C)cc2)n1,0.0833 µM (active),–
C[C@@H]1CN(CC(=O)Nc2ccc3c(c2)Cc2cccc(-c4cc(=O)cc(N5CCOCC5)o4)c2S3)C[C@H](C)O1,14.8 µM (active),–
CC1(C)CC(=O)c2c(C(F)(F)F)nn(-c3ccc(C(N)=O)c(NC4CCC(OC(=O)CN)CC4)c3)c2C1 (stereo not given),0.332 µM (active),–
O=C(NCCS(=O)(=O)c1ccc(C(F)(F)F)cn1)c1ccc(Cl)cc1,–,3.55
Cc1cccc(C=NNc2cc(N3CCOCC3)nc(OCCc3ccccn3)n2)c1,1.32 µM (active),–
O=C(NCCCNc1nc(Nc2cccc(NC(=O)N3CCCC3)c2)ncc1I)c1cccs1,2.96 µM (active),–
O=c1[nH]nc(Sc2ncc([N+](=O)[O-])s2)n1-c1ccc2c(c1)OCCO2,9.35 µM (active),–
CC=CC1=C(C(=O)O)N2C(=O)[C@H](NC(=O)[C@H](N)c3ccc(O)cc3)[C@@H]2SC1,–,-9.28
CC(C)c1cc(-c2n[nH]c(=O)n2-c2ccc3c(ccn3C)c2)c(O)cc1O,0.118 µM (active),–
Cc1cc(Nc2cc(CN3CCOCC3)c3nc(C)c(Cc4ccc(Cl)cc4F)n3n2)n[nH]1,23.5 µM (active),–
Cc1nc2cnc3ccc(C#Cc4cccnc4)cc3c2n1-c1ccc(C(C)(C)C#N)cc1,0.332 µM (active),–
COc1cc2c(Oc3ccc(NC(=O)C4(C(=O)Nc5ccc(F)cc5)CC4)cc3F)ccnc2cc1OCCCN1CCOCC1,0.0118 µM (active),–
